Experimental findings from PubChem BioAssay (Tox21) are described below.

Structures are written as SMILES. Values without a mark were called inactive. Inconclusive results are not listed. Activity calls are given as the source filed them. Unless noted, calls come from the whole dose curve; as a rule, active = well fitted curve in the direction sought with a large enough effect in the repeat runs; inconclusive = weak or mixed curves; inactive = no such curve, though single readings can be large; an effect the other way counts as inactive or inconclusive.

Assay [1] has as its target Thyrotropin-releasing hormone receptor (Homo sapiens) (UniProt P34981). Kind of assay: qHTS assay to identify small molecule agonists of the thyrotropin-releasing hormone receptor (TRHR) signaling pathway (AID 1346891; calls by dose curve;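 note: HEK293 cells expressing TRHR with calcium dye readout; series mostly up to about 58 µM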). Summed up:
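In 1536-format, 1500 TRHR-Hek293 cells per well grew 18 h, took up calcium dye for 2 h at 37 °C, received compound, and were read kinetically; 15-point titrations, triplicates.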

The nature of assay [2]: Human pregnane X receptor (PXR) small molecule agonists, qHTS cell viability counter screen (AID 1346977). Note: nearly all actives have a fitted effect of over 50% in size. Summed up: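 Readout is CellTiter-Fluor fluorescence from PXR-Luc HepG2 cells. Plated cells rested 5hr, then were treated with compounds for 24hr at 37C and 5% CO2, with reagent present during the last hour.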
For orientation: Quantitative high-throughput screening tests each substance at several concentrations.

Assay [3] in a line: Caspase-3/7 induction in HepG2 cells by small molecules, qHTS assay (AID 1346978). Note: nearly all actives have a fitted effect of over 15% in size. Summed up:
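Wild-type HepG2 cells (2,000/well) were settled 5 h at 37 C, 5% CO2, then exposed to compounds in DMSO for 17 h. Caspase-3/7 activity was read by luminescence 30 min after adding Caspase-Glo 3/7 reagent at room temperature.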

Assay [4] can be described thus: Caspase-3/7 induction in CHO-K1 cells by small molecules, qHTS assay (AID 1346980). Note: nearly all actives have a fitted effect of over 15% in size. Summed up: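 Wild-type cells were seeded at 1,500 per well and settled 5 hr at 37 C, 5% CO2, then exposed to DMSO-dissolved compounds for 17 hr. Caspase-Glo 3/7 reagent was added, and luminescence was read after 30min at room temperature.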
Assay [5] is described as follows: Caspase-3/7 induction in HepG2 cells by small molecules, qHTS cell viability counter screen (AID 1346981). Note: series mostly up to about 92 µM; nearly all actives have a fitted effect of over 30% in size. Summed up: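 In this quantitative HTS counter screen, compounds delivered in DMSO were left on unmodified HepG2 cells for 16 hr at 37 C. Viability was then determined fluorometrically with CellTiter-Fluor, in parallel with caspase-3/7 induction in the same wells.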

In assay [6] the target is Nuclear receptor subfamily 1 group I member 2 (Homo sapiens) (UniProt O75469). Kind of assay: Human pregnane X receptor (PXR) small molecule agonists, qHTS assay (AID 1346982). Note: nearly all actives have a fitted effect of over 35% in size. Note: potency is the fitted concentration of half-maximal effect. Summed up:
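Reporter HepG2 cells expressing PXR-Luc are cultured in charcoal-stripped FBS (5%), treated with compounds for 24 hr at 37 C, and assayed by ONE-Glo luminescence after 30 min at room temperature.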

Assay [7] concerns the target Cytochrome P450 2D6 (Homo sapiens) (UniProt P10635). Kind of assay: Cytochrome P450 Family 2 Subfamily D Member 6 (CYP2D6) small molecule antagonists: luciferase reporter qHTS assay (AID 1671196). Note: nearly all actives have a fitted effect of over 50% in size. Note: potency is the fitted concentration of half-maximal effect. Summed up:
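Test chemicals meet CYP2D6 plus proluciferin substrate (10 min, RT); NADPH regenerating solution then drives turnover for 1 h. Detection reagent halts the reaction; luminescence measured after 20 min.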
On the technique in general: A reporter such as luciferase makes a cellular process visible.

Assay [8] addresses Cytochrome P450 2C19 (Homo sapiens) (UniProt P33261). Kind of assay: Cytochrome P450 Family 2 Subfamily C Member 19 (CYP2C19) small molecule antagonists: luciferase reporter qHTS assay (AID 1671197). Note: nearly all actives have a fitted effect of over 65% in size. Note: potency is the fitted concentration of half-maximal effect. Summed up:
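Quantitative high-throughput screen of the Tox21 library using CYP2C19 with proluciferin substrate. Reaction: NADPH regeneration, 37C, 1 h, after 10 min compound preincubation at room temperature. Readout: luminescence.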

Assay [9] has as its target Cytochrome P450 2C9 (Homo sapiens) (UniProt P11712). Kind of assay: Cytochrome P450 Family 2 Subfamily C Member 9 (CYP2C9) small molecule antagonists: luciferase reporter qHTS assay (AID 1671198). Note: nearly all actives have a fitted effect of over 50% in size. Note: potency is the fitted concentration of half-maximal effect. Summed up: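 CYP2C9 activity was measured with a P450-Glo proluciferin substrate. Enzyme–substrate mix was held with compound for 10 min at room temperature, then NADPH regeneration solution was added for 1 h at 37C. Luciferin product was read as luminescence.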

Assay [10] deals with Cytochrome P450 1A2 (Homo sapiens) (UniProt P05177). Kind of assay: Cytochrome P450 Family 1 Subfamily A Member 2 (CYP1A2) small molecule antagonists: luciferase reporter qHTS assay (AID 1671199). Note: nearly all actives have a fitted effect of over 50% in size. Note: potency is the fitted concentration of half-maximal effect. Summed up:
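Steps: enzyme-substrate mix dispensed; test compounds and furafylline control pinned in; 10 min room temperature; NADPH regeneration solution added, 1 h; reaction stopped with luciferin detection reagent; luminescence read after 20 min.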

Assay [11] addresses Voltage-gated inwardly rectifying potassium channel KCNH2 (Homo sapiens) (UniProt Q12809). Kind of assay: Human Ether-a-go-go-Related Gene (hERG) channel small molecule antagonists: fluorescence cell-based qHTS assay (AID 1671200). Summed up: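 Measured: Tl+ flux via fluorescence (480/540 nm) in hERG-expressing U2OS cells after 1 h dye loading at room temperature.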
The target of assay [12] is Cytochrome P450 3A4 (Homo sapiens) (UniProt P08684). The assay is described as follows: Cytochrome P450 Family 3 Subfamily A Member 4 (CYP3A4) small molecule antagonists: luciferase reporter qHTS assay (AID 1671201). Summed up:
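Setup: enzyme-substrate mix, compound pin transfer, 10 min RT. Reaction: NADPH regeneration solution, 1 h RT. Readout: detection reagent stops turnover, luminescence measured after 20 min, expressed in relative luminescence units.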

A short description of assay [13]: Caspase-3/7 induction in CHO-K1 cells by small molecules, qHTS cell viability counter screen (AID 1346979). Note: nearly all actives have a fitted effect of over 35% in size. Summed up:
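To flag cytotoxic compounds, treated CHO-K1 wild-type cells were given CellTiter-Fluor at 16hr and read fluorescently after 1hr at 37C; the caspase-3/7 luminescence was measured in these same wells.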

The target of assay [14] is Nuclear receptor subfamily 1 group I member 2 (Homo sapiens) (UniProt O75469). The assay is described as follows: CYP3A4 induction through human pregnane X receptor (PXR) by small molecules, qHTS assay (AID 1346984). Note: nearly all actives have a fitted effect of over 40% in size. Note: potency is the fitted concentration of half-maximal effect. Summed up:
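Induction measured in HepG2-based DPX-2 cells co-expressing human PXR and a CYP3A4 promoter-driven luciferase. After a 24-hour compound exposure, cells received CYP3A4 luciferin substrate at 3uM final for 3 hours, and light output was then recorded.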

The target is the same in assay [15]. The assay is described as follows: Human pregnane X receptor (PXR) activation by small molecules, qHTS assay (AID 1346985). Note: nearly all actives have a fitted effect of over 40% in size. Note: potency is the fitted concentration of half-maximal effect. Summed up: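 DPX-2 cells (HepG2 co-transfected with a PXR response element and a CYP3A4-promoter luciferase construct) were seeded at 2,000 per well, rested 5 hr at 37C, then exposed to DMSO-dissolved compounds for 24 hr. Activation was read as luciferase luminescence.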

Chain of Cytochrome P450 2D6 (Homo sapiens) (P10635 whole entry, looked up): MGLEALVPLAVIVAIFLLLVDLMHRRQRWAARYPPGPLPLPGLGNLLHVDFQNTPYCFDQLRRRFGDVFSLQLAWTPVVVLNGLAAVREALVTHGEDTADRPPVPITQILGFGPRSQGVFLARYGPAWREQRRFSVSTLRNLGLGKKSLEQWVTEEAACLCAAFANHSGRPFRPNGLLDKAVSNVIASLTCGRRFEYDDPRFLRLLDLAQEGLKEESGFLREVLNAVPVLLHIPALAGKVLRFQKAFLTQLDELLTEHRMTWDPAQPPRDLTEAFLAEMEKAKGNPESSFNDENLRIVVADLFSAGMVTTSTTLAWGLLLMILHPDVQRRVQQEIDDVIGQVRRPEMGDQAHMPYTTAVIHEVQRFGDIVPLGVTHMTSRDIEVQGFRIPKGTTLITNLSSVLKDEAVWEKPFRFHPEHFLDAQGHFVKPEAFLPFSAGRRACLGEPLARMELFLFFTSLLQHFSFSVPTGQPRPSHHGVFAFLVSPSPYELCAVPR
Chain of Cytochrome P450 1A2 (Homo sapiens) (P05177 whole entry, looked up): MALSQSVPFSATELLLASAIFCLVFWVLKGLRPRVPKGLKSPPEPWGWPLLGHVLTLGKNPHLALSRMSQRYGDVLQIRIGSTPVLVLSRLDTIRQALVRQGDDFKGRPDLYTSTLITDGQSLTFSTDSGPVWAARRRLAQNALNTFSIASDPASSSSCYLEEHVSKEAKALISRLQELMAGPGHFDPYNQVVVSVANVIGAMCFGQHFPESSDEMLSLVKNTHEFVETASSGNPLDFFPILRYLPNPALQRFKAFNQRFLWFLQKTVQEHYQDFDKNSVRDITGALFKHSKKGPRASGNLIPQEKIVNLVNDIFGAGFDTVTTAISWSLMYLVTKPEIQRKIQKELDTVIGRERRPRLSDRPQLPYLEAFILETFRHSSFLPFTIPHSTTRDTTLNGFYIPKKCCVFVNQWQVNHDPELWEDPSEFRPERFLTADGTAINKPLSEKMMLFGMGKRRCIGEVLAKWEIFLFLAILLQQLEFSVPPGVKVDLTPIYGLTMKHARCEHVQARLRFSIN
Chain of Nuclear receptor subfamily 1 group I member 2 (Homo sapiens) (O75469 whole entry, looked up): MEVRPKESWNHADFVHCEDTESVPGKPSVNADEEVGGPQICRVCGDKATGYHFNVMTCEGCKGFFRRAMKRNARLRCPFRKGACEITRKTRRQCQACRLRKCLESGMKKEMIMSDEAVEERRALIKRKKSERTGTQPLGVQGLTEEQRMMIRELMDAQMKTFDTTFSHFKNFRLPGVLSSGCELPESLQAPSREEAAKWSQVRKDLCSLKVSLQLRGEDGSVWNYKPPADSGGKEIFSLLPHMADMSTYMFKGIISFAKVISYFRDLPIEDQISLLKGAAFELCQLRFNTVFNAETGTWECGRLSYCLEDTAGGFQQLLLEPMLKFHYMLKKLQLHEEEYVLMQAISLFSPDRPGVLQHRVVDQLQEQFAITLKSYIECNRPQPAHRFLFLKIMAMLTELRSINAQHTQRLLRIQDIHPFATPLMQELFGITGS
Chain of Cytochrome P450 3A4 (Homo sapiens) (P08684 whole entry, looked up): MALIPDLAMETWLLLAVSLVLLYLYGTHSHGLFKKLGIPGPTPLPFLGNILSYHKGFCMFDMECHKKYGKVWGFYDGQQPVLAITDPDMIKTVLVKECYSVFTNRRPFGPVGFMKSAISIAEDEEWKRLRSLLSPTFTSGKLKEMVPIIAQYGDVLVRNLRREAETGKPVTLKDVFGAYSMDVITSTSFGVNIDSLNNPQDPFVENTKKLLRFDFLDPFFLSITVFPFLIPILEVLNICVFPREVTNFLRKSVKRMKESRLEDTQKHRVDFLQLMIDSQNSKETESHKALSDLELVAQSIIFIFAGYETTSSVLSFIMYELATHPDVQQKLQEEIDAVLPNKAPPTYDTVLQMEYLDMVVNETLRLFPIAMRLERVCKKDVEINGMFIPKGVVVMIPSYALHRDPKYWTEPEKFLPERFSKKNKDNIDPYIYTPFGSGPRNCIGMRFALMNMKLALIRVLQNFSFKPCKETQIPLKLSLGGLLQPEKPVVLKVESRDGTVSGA
Chain of Thyrotropin-releasing hormone receptor (Homo sapiens) (P34981 whole entry, looked up): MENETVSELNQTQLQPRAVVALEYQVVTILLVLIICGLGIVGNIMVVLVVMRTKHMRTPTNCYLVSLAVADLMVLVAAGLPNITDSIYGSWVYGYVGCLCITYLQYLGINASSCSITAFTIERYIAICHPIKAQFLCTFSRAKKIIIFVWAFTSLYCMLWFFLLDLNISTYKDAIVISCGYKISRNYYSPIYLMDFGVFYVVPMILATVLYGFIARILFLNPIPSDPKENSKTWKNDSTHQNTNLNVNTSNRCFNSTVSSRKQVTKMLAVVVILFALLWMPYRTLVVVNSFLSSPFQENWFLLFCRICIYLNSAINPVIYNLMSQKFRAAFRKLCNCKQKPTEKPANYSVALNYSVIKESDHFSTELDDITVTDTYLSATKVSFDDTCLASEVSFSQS
Chain of Cytochrome P450 2C9 (Homo sapiens) (P11712 whole entry, looked up): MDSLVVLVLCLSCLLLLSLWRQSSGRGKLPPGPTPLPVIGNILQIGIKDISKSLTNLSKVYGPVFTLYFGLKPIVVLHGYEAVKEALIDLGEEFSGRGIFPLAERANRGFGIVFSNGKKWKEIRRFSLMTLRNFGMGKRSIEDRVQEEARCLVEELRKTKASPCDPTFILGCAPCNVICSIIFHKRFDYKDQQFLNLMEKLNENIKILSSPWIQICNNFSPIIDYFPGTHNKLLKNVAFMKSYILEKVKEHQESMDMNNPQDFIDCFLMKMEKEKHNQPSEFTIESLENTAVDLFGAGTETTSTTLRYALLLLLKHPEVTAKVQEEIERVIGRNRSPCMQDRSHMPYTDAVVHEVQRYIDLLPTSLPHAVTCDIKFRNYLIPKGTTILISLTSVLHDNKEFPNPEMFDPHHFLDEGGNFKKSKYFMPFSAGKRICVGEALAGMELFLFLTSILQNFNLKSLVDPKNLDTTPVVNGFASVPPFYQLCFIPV
Chain of Voltage-gated inwardly rectifying potassium channel KCNH2 (Homo sapiens) (Q12809 whole entry, looked up): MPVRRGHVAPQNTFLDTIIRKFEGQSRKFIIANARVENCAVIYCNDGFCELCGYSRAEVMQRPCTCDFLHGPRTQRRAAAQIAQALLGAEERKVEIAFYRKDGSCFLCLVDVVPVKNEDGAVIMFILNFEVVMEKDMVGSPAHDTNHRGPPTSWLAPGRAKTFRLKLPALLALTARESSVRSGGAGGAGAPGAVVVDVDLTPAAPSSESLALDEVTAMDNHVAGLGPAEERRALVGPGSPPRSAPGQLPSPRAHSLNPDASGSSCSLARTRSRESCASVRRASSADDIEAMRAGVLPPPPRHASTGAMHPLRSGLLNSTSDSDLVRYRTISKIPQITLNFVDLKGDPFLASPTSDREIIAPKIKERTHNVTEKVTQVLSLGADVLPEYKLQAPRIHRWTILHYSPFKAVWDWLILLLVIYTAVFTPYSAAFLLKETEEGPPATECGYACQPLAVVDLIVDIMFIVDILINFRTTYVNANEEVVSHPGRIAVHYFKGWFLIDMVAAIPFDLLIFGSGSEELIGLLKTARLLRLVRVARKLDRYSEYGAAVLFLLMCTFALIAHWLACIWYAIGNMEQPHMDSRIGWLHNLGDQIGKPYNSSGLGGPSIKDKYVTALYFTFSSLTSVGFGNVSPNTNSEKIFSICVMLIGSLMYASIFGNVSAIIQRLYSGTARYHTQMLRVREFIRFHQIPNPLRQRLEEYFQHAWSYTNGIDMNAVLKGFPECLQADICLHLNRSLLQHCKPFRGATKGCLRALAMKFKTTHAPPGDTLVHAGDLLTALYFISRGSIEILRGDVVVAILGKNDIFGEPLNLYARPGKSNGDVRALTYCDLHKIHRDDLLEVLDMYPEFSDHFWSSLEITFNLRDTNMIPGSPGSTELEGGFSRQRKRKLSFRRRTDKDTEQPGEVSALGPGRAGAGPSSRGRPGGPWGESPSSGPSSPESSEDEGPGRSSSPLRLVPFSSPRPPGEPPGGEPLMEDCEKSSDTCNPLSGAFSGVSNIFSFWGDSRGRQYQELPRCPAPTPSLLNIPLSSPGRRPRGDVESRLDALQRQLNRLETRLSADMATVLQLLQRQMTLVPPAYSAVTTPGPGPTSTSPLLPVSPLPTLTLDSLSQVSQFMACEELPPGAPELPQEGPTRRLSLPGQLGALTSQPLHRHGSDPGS
Chain of Cytochrome P450 2C19 (Homo sapiens) (P33261 whole entry, looked up): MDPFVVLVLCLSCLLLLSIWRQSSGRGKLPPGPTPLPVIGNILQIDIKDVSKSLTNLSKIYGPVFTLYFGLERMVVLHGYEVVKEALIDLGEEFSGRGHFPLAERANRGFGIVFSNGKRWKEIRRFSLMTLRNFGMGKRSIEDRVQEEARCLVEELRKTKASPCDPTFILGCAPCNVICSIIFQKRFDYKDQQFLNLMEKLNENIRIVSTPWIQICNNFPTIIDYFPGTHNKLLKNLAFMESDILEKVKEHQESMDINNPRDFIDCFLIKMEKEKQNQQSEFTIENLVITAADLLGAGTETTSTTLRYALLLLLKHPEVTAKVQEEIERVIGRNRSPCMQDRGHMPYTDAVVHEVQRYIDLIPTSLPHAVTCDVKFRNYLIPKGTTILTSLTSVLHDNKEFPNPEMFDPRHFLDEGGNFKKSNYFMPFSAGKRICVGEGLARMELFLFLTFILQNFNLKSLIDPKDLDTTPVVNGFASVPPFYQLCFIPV

As to `CCN1CCN(c2cc3c(cc2F)c(=O)c(C(=O)O)cn3C2CC2)CC1`, the call in [1], in [3], in assay [4] and in assay [5] was inactive. Also, the Potency result in [2], in [6], in assay [7], in assay [8], in assay [9] and in assay [10] was “inactive” in each case. Moreover, the Potency result in assay [11] and in assay [12] was “inactive” in each case.

On to `CCc1cc(S(=O)(=O)O)c2cc(C(C)C)cccc1-2`, for which the result in assay [1], in assay [3] and in assay [5] was inactive. Further, the Potency entry in assay [2], in assay [13], in [6], in assay [7], in [10] and in assay [11] was “inactive” each time.

As for `Cc1ccc(Nc2ccc(O)c3c2C(=O)c2ccccc2C3=O)cc1`, the outcome in assay [1], in assay [3], in assay [4] and in assay [5] was inactive. The Potency result in assay [2], in [6], in [7], in assay [11] and in assay [12] was “inactive” throughout.

On to `CCCCN(CCO)CCO`, for which the call in [1], in [3], in assay [4] and in assay [5] was inactive. Also, the Potency result in assay [2], in assay [6], in assay [7], in assay [8] and in assay [10] was “inactive” in each case.

Take `CC(C)c1ccc2oc3nc(N)c(C(=O)O)cc3c(=O)c2c1`: the result in [1], in assay [3] and in assay [5] was inactive. The Potency entry in assay [2], in [13], in assay [14], in [15] and in assay [11] was “inactive” throughout. Moreover, the Potency in assay [7] was 15.5 µM (active); in assay [8], 15.5 µM (active); in [9], 13.8 µM (active); in [10], 17.4 µM (active).

For `C=CC(=O)OCCCCCC`, the result in assay [1], in assay [3], in assay [4] and in assay [5] was inactive. Moreover, the Potency entry in assay [2], in [7], in assay [8], in assay [9], in assay [10] and in [11] was “inactive” in each case.

Regarding `CCO[Si](CCCN=C=O)(OCC)OCC`, the result in assay [1], in [3], in assay [4] and in assay [5] was inactive. For the same compound, the Potency result in [2], in assay [7], in [8], in [9], in assay [10] and in assay [11] was “inactive” throughout.

For the compound `Nc1ncnc2c1ncn2Cc1c(F)cccc1Cl`, the result in assay [1], in assay [3] and in assay [5] was inactive. In addition, the Potency entry in [2], in [13], in assay [7], in [8], in [9] and in assay [10] was “inactive” in each case.

In the case of `CCC(=O)c1cccc(Cl)c1`, the outcome in [1], in assay [3], in [4] and in [5] was inactive. The Potency result in assay [2], in assay [6], in assay [7], in [8], in [9] and in assay [10] was “inactive” throughout. Also, the Potency result in [11] and in [12] was “inactive” throughout.

With `CCCCCCCCCCCCCCCCCC(=O)OCCCCCCCCCCCCCC(C)C`, the result in [1], in assay [3] and in assay [5] was inactive. Besides, the Potency entry in assay [2], in assay [13], in assay [7], in [8], in assay [9] and in [10] was “inactive” each time.

For `CCCC(=O)O[C@]1(C(=O)CCl)[C@@H](C)C[C@H]2[C@@H]3CCC4=CC(=O)C=C[C@]4(C)[C@@]3(F)C(=O)C[C@@]21C`, the call in assay [1], in assay [3], in [4] and in assay [5] was inactive. Also, the Potency entry in [2] and in assay [10] was “inactive” throughout. Moreover, the Potency in assay [6] is 2.11 µM (active); in [14] it was 0.631 µM (active); in assay [15], 11.2 µM (active); in [7], 11 µM (active); in assay [8] it was 7.76 µM (active).
